We go through 14 compounds from PubChem BioAssay (EPA / NIEHS).

Records with an inconclusive call do not appear. The source made the active and inactive calls. The calls were made as follows, unless noted: active = hit-call score of the fitted dose curve at least 0.9, where 1 is the maximum; inconclusive = response in the unintended direction; inactive = score below 0.9.

The target in test [1] is Retinoic acid receptor RXR-alpha (Homo sapiens) (UniProt P19793). The experiment in a line: ATG_RXRa_TRANS: Attagene TRANS-FACTORIAL HepG2 Assay for human Retinoid X Receptor alpha (RXRa) (AID 2283012). The method in brief: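 Measures exogenous chimeric NR-GAL4 activity in transfected HepG2 liver cells after 24 h of dosing. Induced reporter mRNA was detected by RT-PCR with capillary electrophoresis, and gain of signal was analysed against DMSO.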
Sequence of Retinoic acid receptor RXR-alpha (Homo sapiens) (P19793 whole entry, looked up, the tested form may be a part): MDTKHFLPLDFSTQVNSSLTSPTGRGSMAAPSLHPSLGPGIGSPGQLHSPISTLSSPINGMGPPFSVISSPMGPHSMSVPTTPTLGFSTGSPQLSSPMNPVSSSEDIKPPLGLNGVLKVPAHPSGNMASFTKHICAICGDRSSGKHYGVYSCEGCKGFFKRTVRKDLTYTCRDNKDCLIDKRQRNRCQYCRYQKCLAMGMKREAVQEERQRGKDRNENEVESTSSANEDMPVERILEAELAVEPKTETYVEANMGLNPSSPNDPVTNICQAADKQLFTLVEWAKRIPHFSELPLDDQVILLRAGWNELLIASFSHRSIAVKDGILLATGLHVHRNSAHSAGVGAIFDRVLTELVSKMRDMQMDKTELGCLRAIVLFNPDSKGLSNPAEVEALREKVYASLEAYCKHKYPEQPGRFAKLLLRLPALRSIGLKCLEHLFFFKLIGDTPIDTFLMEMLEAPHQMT

In test [2] the target is human Retinoid X Receptor beta (RXRb), RXRB (gene 6257) (UniProt P28702). The experiment in a line: ATG_RXRb_TRANS: Attagene TRANS-FACTORIAL HepG2 Assay for human Retinoid X Receptor beta (RXRb) (AID 2283013). The method in brief:
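Chimeric receptor-Gal4 activity was assessed in transiently transfected human HepG2 cells after 24 h exposure. Transcripts from GAL4-UAS reporters were quantified by fluorescent RT-PCR and capillary electrophoresis, with DMSO as negative control and baseline.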

The target of test [3] is human Thyroid Receptor alpha (THRa1), THRA (gene 7067) (UniProt P10827). The experiment in a line: ATG_THRa1_TRANS: Attagene TRANS-FACTORIAL HepG2 Assay for human Thyroid Receptor alpha (THRa1) (AID 2283014). The method in brief: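 Transcripts from GAL4-UAS-driven reporters, measured after 24 h compound exposure by RT-PCR plus capillary electrophoresis of 6-FAM-labeled fragments, were fitted for gain of signal relative to DMSO. Cells: transiently transfected HepG2 expressing NR-Gal4 chimeras.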
Sequence of human Thyroid Receptor alpha (THRa1), THRA (gene 7067) (P10827 whole entry, looked up, the tested form may be a part): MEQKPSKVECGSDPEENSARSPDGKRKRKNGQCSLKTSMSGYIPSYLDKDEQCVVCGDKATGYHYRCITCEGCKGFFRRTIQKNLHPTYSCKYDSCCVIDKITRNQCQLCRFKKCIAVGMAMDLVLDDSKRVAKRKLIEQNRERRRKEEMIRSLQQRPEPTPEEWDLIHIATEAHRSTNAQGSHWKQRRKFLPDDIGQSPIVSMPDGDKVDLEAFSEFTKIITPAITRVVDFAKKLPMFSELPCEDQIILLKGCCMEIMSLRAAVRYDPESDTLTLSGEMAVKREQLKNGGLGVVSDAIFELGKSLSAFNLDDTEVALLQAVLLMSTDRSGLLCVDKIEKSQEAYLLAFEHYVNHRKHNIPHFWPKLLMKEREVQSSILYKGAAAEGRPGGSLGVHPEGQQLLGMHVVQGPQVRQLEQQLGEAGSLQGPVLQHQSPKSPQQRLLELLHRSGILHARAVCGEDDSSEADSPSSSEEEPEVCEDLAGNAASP

Read-out in test [4]: E-selectin (Homo sapiens) (UniProt P16581)
The experiment in a line: BSK_3C_Eselectin: BioMAP Diversity Plus: 3C Assay for Eselectin Biomarker Activity (AID 2283015; active = hit-call score of the fitted dose curve at least 0.9, where 1 is the maximum; inactive = score below 0.9;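 also: cell surface E-selectin protein quantified by ELISA 24 h after dosing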). The note with it: primary human endothelial cells (HUVEC); actives raise or lower the signal. The method in brief:
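E-selectin ELISA readout, fitted bidirectionally relative to DMSO, taken 24 h post-dosing in HUVEC cultures of the 3C system. Overt cytotoxicity tracked with sulforhodamine B staining of parallel wells.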

Read-out in test [5]: Interleukin-1 alpha (IL1a), IL1A (gene 3552)
The experiment in a line: BSK_BE3C_IL1a: BioMAP Diversity Plus: BE3C Assay for Interleukin-1 alpha (IL1a) Biomarker Activity (AID 2283016; active = hit-call score of the fitted dose curve at least 0.9, where 1 is the maximum; inactive = score below 0.9). The note with it: primary human bronchial epithelial cells; actives raise or lower the signal. The essentials: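 Signal from IL-1a ELISA, taken 24 h after chemical dosing of human bronchial epithelial cells, is compared with DMSO as baseline using bidirectional curve fitting.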

Read-out in test [6]: Monocyte Chemoattractant Protein-1 (MCP1), CCL2 (gene 6347)
As to the kind of experiment: BSK_3C_MCP1: BioMAP Diversity Plus: 3C Assay for Monocyte Chemoattractant Protein-1 (MCP1) Biomarker Activity (AID 2283017; active = hit-call score of the fitted dose curve at least 0.9, where 1 is the maximum; inactive = score below 0.9). The settings on record: primary human endothelial cells (HUVEC); actives raise or lower the signal. The essentials:
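MCP-1 was measured by ELISA 24 h after dosing in primary HUVEC 3C cultures and fitted in both directions relative to DMSO; cytotoxicity was checked by SRB total-protein staining in parallel wells.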

Read-out in test [7]: Monocyte Chemoattractant Protein-1 (MCP1), CCL2 (gene 6347)
The experiment in a line: BSK_4H_MCP1: BioMAP Diversity Plus: 4H Assay for Monocyte Chemoattractant Protein-1 (MCP1) Biomarker Activity (AID 2283018; active = hit-call score of the fitted dose curve at least 0.9, where 1 is the maximum; inactive = score below 0.9). The note with it: primary human endothelial cells (HUVEC); actives raise or lower the signal. The essentials:
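Endothelial cells from umbilical vein were treated with test chemical, then after 24 h MCP-1 levels were quantified by ELISA; endpoint values came from bidirectional fitting with DMSO as baseline of activity.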

Read-out in test [8]: Human Leukocyte Antigen - DR isotype (HLADR), HLA-DRA (gene 3122)
As to the kind of experiment: BSK_3C_HLADR: BioMAP Diversity Plus: 3C Assay for Human Leukocyte Antigen - DR isotype (HLADR) Biomarker Activity (AID 2283019; active = hit-call score of the fitted dose curve at least 0.9, where 1 is the maximum; inactive = score below 0.9;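 as to outcome: ELISA of cell-surface HLA-DR on HUVEC 24 h after dosing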). The settings on record: primary human endothelial cells (HUVEC); actives raise or lower the signal. The essentials: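 Bidirectional fitting against DMSO was applied to the HLA-DR ELISA signal from human umbilical vein endothelial cells, 24 h post-dose. Cytotoxicity came from parallel SRB total-protein staining; 3C proliferation was counted by SRB at 48 h.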

Read-out in test [9]: Interleukin-8 (IL8), CXCL8 (gene 3576)
As to the kind of experiment: BSK_3C_IL8: BioMAP Diversity Plus: 3C Assay for Interleukin-8 (IL8) Biomarker Activity (AID 2283020; active = hit-call score of the fitted dose curve at least 0.9, where 1 is the maximum; inactive = score below 0.9). The note with it: primary human endothelial cells (HUVEC); actives raise or lower the signal. The essentials: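 Endothelial primary cells of human umbilical vein origin are dosed with chemical; after 24 h the IL-8 biomarker is measured by ELISA, and concentration–response is fitted in both directions versus DMSO.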

Read-out in test [10]: Monokine induced gamma interferon (MIG), CXCL9 (gene 4283)
As to the kind of experiment: BSK_3C_MIG: BioMAP Diversity Plus: 3C Assay for Monokine induced gamma interferon (MIG) Biomarker Activity (AID 2283021; active = hit-call score of the fitted dose curve at least 0.9, where 1 is the maximum; inactive = score below 0.9). The settings on record: primary human endothelial cells (HUVEC); actives raise or lower the signal. The essentials:
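Endothelial primary cells (human umbilical vein) are dosed with test chemical in the 3C system. MIG levels are measured by ELISA at 24 h and fitted in both directions relative to DMSO.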

Test [11] has as its target human Vitamin D Receptor (VDR), VDR (gene 7421) (UniProt P11473). The experiment in a line: ATG_VDR_TRANS: Attagene TRANS-FACTORIAL HepG2 Assay for human Vitamin D Receptor (VDR) (AID 2283022). The essentials: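 Transactivation by an exogenous VDR-Gal4 chimera in transiently transfected HepG2 cells was measured as reporter transcript level 24 hours after chemical treatment. RT-PCR products were analysed by capillary electrophoresis and fitted in the positive direction relative to DMSO.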

Test [12] in a line: BSK_3C_SRB: Viability Assessment in the BioMAP Diversity Plus: 3C Assay (AID 2283023; active = hit-call score of the fitted dose curve at least 0.9, where 1 is the maximum; inactive = score below 0.9;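 also: fitted both ways against DMSO so a hit may be signal rise or drop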). The note with it: primary human endothelial cells (HUVEC). The essentials:
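Cytotoxicity readout in parallel HUVEC 3C cultures: after 24 h compound exposure, cells fixed with 10% TCA, stained with 0.1% SRB and read at 560 nm. Gain or loss relative to DMSO fitted.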

Read-out in test [13]: Matrix Metallopeptidase 1 (MMP1), MMP1 (gene 4312)
As to the kind of experiment: BSK_BE3C_MMP1: BioMAP Diversity Plus: BE3C Assay for Matrix Metallopeptidase 1 (MMP1) Biomarker Activity (AID 2283024; active = hit-call score of the fitted dose curve at least 0.9, where 1 is the maximum; inactive = score below 0.9). The note with it: primary human bronchial epithelial cells; actives raise or lower the signal. The essentials:
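MMP1 signal, measured by ELISA after a 24 h chemical exposure of human primary bronchial epithelial cells, is analysed with bidirectional fitting using DMSO as negative control.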

Test [14] is described as follows: BSK_3C_Vis: BioMAP Diversity Plus: 3C Assay for Morphology Visualization (AID 2283025; active = hit-call score of the fitted dose curve at least 0.9, where 1 is the maximum; inactive = score below 0.9;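 also: fitted both ways so gain or loss versus DMSO counts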). The settings on record: primary human endothelial cells (HUVEC). The essentials: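 Morphology read by light microscopy serves as a background control for the multiplexed 3C assay in human umbilical vein endothelial cells, taken 24 h after dosing, with DMSO as the negative control and bidirectional curve fitting.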

Read-out in test [15]: Pselectin, SELP (gene 6403)
As to the kind of experiment: BSK_4H_Pselectin: BioMAP Diversity Plus: 4H Assay for Pselectin Biomarker Activity (AID 2283026; active = hit-call score of the fitted dose curve at least 0.9, where 1 is the maximum; inactive = score below 0.9). The note with it: primary human endothelial cells (HUVEC); actives raise or lower the signal. The method in brief: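 Endothelial primary cells (human umbilical vein) are dosed, incubated 24 h, and assayed for surface P-selectin by ELISA; responses in either direction are fitted relative to the DMSO negative control.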

Test [16] is described as follows: BSK_4H_SRB: Viability Assessment in the BioMAP Diversity Plus: 4H Assay (AID 2283027; active = hit-call score of the fitted dose curve at least 0.9, where 1 is the maximum; inactive = score below 0.9;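 also: cells exposed to compound for 24 h before staining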). The settings on record: primary human endothelial cells (HUVEC). The method in brief:
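HUVEC, 24 h post-dose; 10% TCA fix, 0.1% SRB stain, A560 nm. Total protein = overt cytotoxicity, parallel to biomarker read. Bidirectional fit vs DMSO baseline.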

Test [17] in a line: BSK_BE3C_SRB: Viability Assessment in the BioMAP Diversity Plus: BE3C Assay (AID 2283028; active = hit-call score of the fitted dose curve at least 0.9, where 1 is the maximum; inactive = score below 0.9). The settings on record: primary human bronchial epithelial cells. The essentials:
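Cytotoxicity read-out: SRB (0.1%) staining of TCA-fixed (10%) human lung bronchial epithelial cells, absorbance 560 nm, 24 h post-dosing. Curves fitted both directions relative to DMSO.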

Read-out in test [18]: Thrombomodulin, THBD (gene 7056)
The experiment in a line: BSK_3C_Thrombomodulin: BioMAP Diversity Plus: 3C Assay for Thrombomodulin Biomarker Activity (AID 2283029; active = hit-call score of the fitted dose curve at least 0.9, where 1 is the maximum; inactive = score below 0.9). The settings on record: primary human endothelial cells (HUVEC); actives raise or lower the signal. The method in brief: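 Endothelial cells from umbilical vein are dosed with test chemical and incubated 24 h. Thrombomodulin is then quantified by ELISA, with DMSO serving as negative control and activity baseline.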

Sequence of human Retinoid X Receptor beta (RXRb), RXRB (gene 6257) (P28702 whole entry, looked up, the tested form may be a part): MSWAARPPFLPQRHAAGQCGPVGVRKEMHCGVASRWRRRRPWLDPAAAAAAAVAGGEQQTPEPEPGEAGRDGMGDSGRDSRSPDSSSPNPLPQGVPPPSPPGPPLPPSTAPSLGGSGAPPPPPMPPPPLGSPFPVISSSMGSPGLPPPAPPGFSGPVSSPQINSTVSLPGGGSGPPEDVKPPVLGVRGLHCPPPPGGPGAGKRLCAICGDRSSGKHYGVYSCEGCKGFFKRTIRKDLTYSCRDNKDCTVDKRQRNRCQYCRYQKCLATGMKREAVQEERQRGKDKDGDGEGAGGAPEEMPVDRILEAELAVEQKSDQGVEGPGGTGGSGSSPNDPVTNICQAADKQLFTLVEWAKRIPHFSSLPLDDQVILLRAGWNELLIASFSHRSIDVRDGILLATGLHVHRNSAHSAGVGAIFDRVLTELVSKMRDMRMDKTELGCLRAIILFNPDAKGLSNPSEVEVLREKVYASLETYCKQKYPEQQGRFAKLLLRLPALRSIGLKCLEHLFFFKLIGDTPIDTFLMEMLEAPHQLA
Sequence of human Vitamin D Receptor (VDR), VDR (gene 7421) (P11473 whole entry, looked up, the tested form may be a part): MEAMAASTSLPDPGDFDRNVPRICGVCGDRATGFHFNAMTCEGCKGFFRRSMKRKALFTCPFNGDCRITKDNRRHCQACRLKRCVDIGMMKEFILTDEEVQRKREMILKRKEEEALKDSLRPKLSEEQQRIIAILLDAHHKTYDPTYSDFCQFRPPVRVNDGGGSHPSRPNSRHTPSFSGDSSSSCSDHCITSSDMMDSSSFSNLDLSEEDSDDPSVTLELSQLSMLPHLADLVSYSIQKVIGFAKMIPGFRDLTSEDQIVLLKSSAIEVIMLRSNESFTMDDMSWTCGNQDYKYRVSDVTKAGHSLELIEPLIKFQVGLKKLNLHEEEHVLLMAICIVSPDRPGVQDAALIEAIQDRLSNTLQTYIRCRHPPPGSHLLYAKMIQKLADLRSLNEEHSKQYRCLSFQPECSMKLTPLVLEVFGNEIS
Sequence of E-selectin (Homo sapiens) (P16581 whole entry, looked up): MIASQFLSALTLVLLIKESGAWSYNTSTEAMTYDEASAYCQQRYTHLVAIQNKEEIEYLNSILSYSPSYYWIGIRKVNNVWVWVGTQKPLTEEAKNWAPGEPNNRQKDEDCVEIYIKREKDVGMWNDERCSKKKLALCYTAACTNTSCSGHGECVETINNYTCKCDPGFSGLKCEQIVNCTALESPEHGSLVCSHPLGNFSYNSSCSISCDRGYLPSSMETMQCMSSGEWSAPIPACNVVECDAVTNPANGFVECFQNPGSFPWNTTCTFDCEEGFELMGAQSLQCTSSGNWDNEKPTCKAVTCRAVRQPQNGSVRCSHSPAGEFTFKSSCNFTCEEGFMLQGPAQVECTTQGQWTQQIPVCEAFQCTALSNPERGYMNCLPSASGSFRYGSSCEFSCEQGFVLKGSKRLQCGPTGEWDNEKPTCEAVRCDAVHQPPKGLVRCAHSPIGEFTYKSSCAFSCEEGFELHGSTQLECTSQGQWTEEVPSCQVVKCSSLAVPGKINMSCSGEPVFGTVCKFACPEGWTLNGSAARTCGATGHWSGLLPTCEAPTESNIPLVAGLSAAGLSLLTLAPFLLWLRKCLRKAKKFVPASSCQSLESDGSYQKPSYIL

`CCCCCCOC(=O)CCCCC(=O)OCCCCCC`: the outcome in test [1], in test [3], in test [4], in [5], in [6] and in test [7] was inactive. Also, the result in [8], in test [9], in test [10], in test [11], in test [12] and in test [13] was inactive. The result in test [14], in test [15], in [16], in test [17] and in test [18] was inactive. In test [2], the AC50 (commonly the concentration at which the activity in the assay is half-maximal) is 54.2 µM (active).
As to `C=C1C[C@H]2[C@@H]3C=C(C)C4=CC(=O)CC[C@]4(C)[C@H]3CC[C@]2(C)[C@@]1(OC(C)=O)C(C)=O`, the compound was classed as inactive in [1].
`CC1CCC(C(C)(C)S)C(=O)C1` (configuration not stated): the compound was called inactive in test [1], in test [2], in test [3] and in [11].
`Clc1cc(Cl)c(Cl)c(Cl)c1Cl`: the result in [1], in test [3], in test [6], in test [7], in test [9] and in test [10] was inactive. For the same compound, the compound was called inactive in test [11], in test [12], in [13], in test [14], in test [16] and in test [17]. Moreover, the outcome in test [18] was inactive. Besides, the AC50 in test [2] was 21.2 µM (active); in test [5] it was 20 µM (active); in test [8], 20 µM (active); in test [15] it was 34.7 µM (active).
For the compound `CCC(C)(O)CCCC(C)C` (configuration not stated), the compound was called inactive in test [1], in test [2] and in test [3].
As for `C=CC(C)(O)CC/C=C(\C)CC` (configuration not stated), the outcome in [1] and in test [2] was inactive.
For `CC(Cl)COP(=O)(OCC(C)Cl)OCC(C)Cl` (configuration not stated), the result in [1], in test [2], in test [3], in [5], in test [6] and in test [7] was inactive. The outcome in test [8], in test [9], in [10], in test [11], in [12] and in test [13] was inactive. For the same compound, the outcome in test [14], in test [15], in [16], in test [17] and in [18] was inactive.
For the compound `CCCCC(C=O)CC` (configuration not stated), the result in test [1] and in [2] was inactive.
For the compound `CO[Si](CCCS)(OC)OC`, the outcome in test [1], in test [2] and in [3] was inactive.
As for `CCCCCCCCCC(C)=O`, the result in test [1], in test [2], in [3] and in [11] was inactive.
Take `C=CCCCCCCCCO`: the compound was classed as inactive in [1], in test [2] and in test [3].
For `CCCCOCC(C)O` (configuration not stated), the outcome in test [1], in [2], in [3] and in test [11] was inactive.
On to `CC(=O)c1ccccc1O`, for which the call in test [1] and in [2] was inactive.
Consider `CCCCCC(=O)OCC`, for which the call in test [1] and in test [2] was inactive.
